Reference: PubChem BioAssay (NCATS)
Inconclusive results are not listed. Where a call stands in place of a potency, no number is given. Calls of active or inactive are those of the source. Calls come from the whole dose curve; as a rule, active = well fitted cell-killing curve with a large enough effect; inconclusive = small, poorly fitted or top-dose-only effect, or effect the other way; inactive = flat fitted curve, though single readings scatter.

System: Tov112D
Assay: Primary qHTS to identify gynecologic anti-cancer compounds using libraries of approved drugs and bioactive compounds (AID 1345084); note: nearly all actives have a fitted effect of over 55% in size
Conditions: Gynecologic cancer cell panel viability, ATPlite luminescence, 48 h; series mostly up to 57.5 µM
Outline: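 ATP-based viability (ATPlite), 1,000 cells/well, 16 h pre-incubation, 48 h compound at 37 C, 5% CO2, 15 min RT before read.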

SMILES	Potency
CC(=O)N1c2ccccc2C2(O)CC3C(=O)NC(CC(C)C)C(=O)N3C12 (centres undefined)	inactive
CCCCS(=O)(=O)Nc1ncnc(OCCOc2ncc(Br)cn2)c1-c1ccc(Br)cc1	inactive
C[C@@H]1O[C@@H](OC[C@H]2O[C@@H](OCCc3ccccc3)[C@H](O)[C@@H](O)[C@@H]2O)[C@H](O)[C@H](O)[C@H]1O	inactive
CCN[C@@H]1C[C@H](N)[C@@H](O[C@H]2OC(CN)=CC[C@H]2N)[C@H](O)[C@H]1O[C@H]1OC[C@](C)(O)[C@H](NC)[C@H]1O	inactive
CC(CO[C@@H]1O[C@H](COC(=O)/C=C/c2ccc(O)c(O)c2)[C@@H](O)[C@H](O)[C@H]1O)C1(O)COC(=O)C1 (some centres undefined)	inactive
Oc1ccc([C@H]2COc3cc(O)ccc3C2)cc1	inactive
Cc1nnc(C(C)C)n1C1CC2CCC(C1)N2CCC(NC(=O)C1CCC(F)(F)CC1)c1ccccc1 (centres undefined)	inactive
CC1(C)CCC[C@@]2(C)[C@H]1[C@H](O)C=C1COC(=O)[C@@]12O	inactive
O=C1[C@H](O[C@@H]2O[C@H](CO)[C@@H](O)[C@H](O)[C@H]2O)Oc2ccccc2N1O	inactive
COC(=O)[C@H](OC(C)=O)[C@H]1C(C)(C)C(=O)[C@H]2CC3=C4CC(=O)O[C@@H](c5ccoc5)[C@]4(C)CCC3[C@@]1(C)C2=O (some centres undefined)	inactive
CCCCN(CCCC)C(=O)CN1C[C@H](c2ccc3c(c2)OCO3)[C@@H](C(=O)O)[C@@H]1c1ccc(OC)cc1	inactive
C=C[C@](C)(CC/C=C(\C)C(=O)O)O[C@@H]1OC[C@H](O)[C@H](O)[C@H]1O	inactive
COC(=O)C1=CO[C@@H](O[C@@H]2O[C@H](CO)[C@@H](O)[C@H](O)[C@H]2O)[C@@H]2[C@@H](C(=O)OC)[C@@H](O)C(O)[C@H]12 (some centres undefined)	inactive
O=C(O)Cc1nn(Cc2nc3cc(C(F)(F)F)ccc3s2)c(=O)c2nccnc12	inactive
